# Inconclusive results are not listed. The source made the active and inactive calls. The call rests on the fitted dose curve.
# Biological target: Beta-2 adrenergic receptor (Homo sapiens) (UniProt P07550)
# Assay: Adrenergic beta2 receptor (ADRB2) small molecule antagonists, cell-based qHTS assay (AID 1963592); further: nearly all actives have a fitted effect of over 50% in size
# Details: CHO-ADRB2 cells, isoproterenol-stimulated cAMP HTRF ratio, 0.5 h; series mostly up to 92.4 µM; activity change, negative = inhibition: at the top concentration
# Description: U.S. Tox21 Program National Center for Advancing Translational Sciences [NCATS] Division of Preclinical Innovation [DPI] U.S. Environmental Protection Agency [EPA] National Institutes of Environmental Health Sciences [NIEHS] National Toxicology Program [NTP] U.S. Food and Drug Administration [FDA] Tox21 Assay Overview: Beta adrenergic receptors (Beta-ARs) belong to the G-protein coupled receptor (GPCR) superfamily, includes three subtypes - beta1, beta2, and beta3. Beta1-AR is the predominant receptor subtype expressed in the heart, and beta2-AR is expressed in the kidney, lung, blood vessel and in the heart, and beta3 is found in the adipocytes. Beta1 and 2 ARs couple to Gs protein and elevate cyclic adenosine mono phosphate (cAMP), which activates protein kinase A and leads to the downstream signaling responsible for the physiological actions. Beta-AR agonists or antagonists are the most prescribed therapeutic agents for heart failure and asthma, and these were one of the first target receptors for the rational drug design. Tox21 10K compound library was screened using the cAMP-Gs dynamic assay (Cisbio Bioassays, Shelton, CT) to identify agonists/antagonists of the Gs-coupled human adrenergic, beta2 receptor (ADRB2) in the CHO-ADRB2 cell line (Codex BioSolutions, Inc. Gaithersburg, MD), which stably over-expresses ADRB2. The principle of cAMP-Gs dynamic assay is based on HTRF technology, which facilitates the fluorescence resonance energy transfer (FRET) between donor Europium cryptate and acceptor d2-labeled cAMP. The cAMP generated within cells competes with the red acceptor, d2-labled cAMP, for binding to the monoclonal anti-cAMP-cryptate (Europium donor). An increase in intracellular cAMP leads to the disruption of FRET signal, and the signal is inversely proportional to the cAMP concentration. Propranolol HCl (Sigma-Aldrich, St. Louis, MO) was used as a positive control in the screening.
# Tox21 Assay Protocol Summary: CHO-ADRB2 cells were dispensed at 1,000/well in 4uL assay medium into white/solid 1536-well plates (Greiner Bio-One North America Inc., Monroe, NC) using a Multidrop Combi dispenser (ThermoFisher Scientific, Waltham, MA). The assay plates were incubated at 37C and 5% CO2 for an overnight (18-20hr). Then positive control and test compounds dissolved in DMSO were transferred to the assay plates at 23nL using a Pintool station (Wako, San Diego, CA). Following the compound and positive control transfer, 1uL agonist-stimulation mix containing 1nM Isoproterenol HCl, 100uM IBMX and 25uM Ro-20-1724 was added to each well of the assay plates using BioRAPTR Flying Reagent Dispenser (FRD, Beckman Coulter, Brea, CA). The assay plates were incubated at room temperature for 0.5hr. Then 2.5ul each d2-labled cAMP and anti-cAMP-cryptate solutions were added separately to each well of the assay plates using an FRD and the assay plates were incubated at room temperature for 1hr. The fluorescence signal was measured at two different wavelengths (665nm and 615nm) using an Envision plate reader (Perkin Elmer, Shelton, CT). Data were expressed as the ratio of 665 nm/615 nm.
# On the % scale 0 is the no-effect control and ±100 the full control effect; potency means the concentration at half of the fitted maximal effect.
# Sequence of Beta-2 adrenergic receptor (Homo sapiens) (P07550 whole entry, looked up): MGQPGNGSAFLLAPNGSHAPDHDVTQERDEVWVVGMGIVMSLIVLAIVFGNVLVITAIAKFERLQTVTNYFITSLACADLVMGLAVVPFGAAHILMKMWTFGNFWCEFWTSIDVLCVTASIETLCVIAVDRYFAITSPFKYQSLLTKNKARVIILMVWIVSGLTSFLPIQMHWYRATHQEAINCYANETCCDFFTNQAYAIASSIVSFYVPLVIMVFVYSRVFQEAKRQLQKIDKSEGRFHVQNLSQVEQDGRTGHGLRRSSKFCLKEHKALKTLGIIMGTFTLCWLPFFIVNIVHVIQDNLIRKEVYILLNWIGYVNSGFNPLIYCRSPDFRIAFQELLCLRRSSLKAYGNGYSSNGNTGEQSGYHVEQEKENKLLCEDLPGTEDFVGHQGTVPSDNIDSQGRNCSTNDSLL
SMILES,"activity change, negative = inhibition",Potency
C[Si](C)(CCCN)O[Si](C)(C)CCCN,10.9% (inactive),–
CC1CCc2cc(F)cc3c(=O)c(C(=O)O)cn1c23 (stereo not given),6.26% [at 42.5 µM] (inactive),–
CNC(=O)CN(CCN(CCN(CC(=O)[O-])CC(=O)NC)CC(=O)[O-])CC(=O)[O-].O.[Gd+3],0.713% [at 42.5 µM] (inactive),–
Nc1nc(Cl)nc2c1ncn2[C@@H]1O[C@H](CO)[C@@H](O)[C@@H]1F,-8.4% [at 42.5 µM] (inactive),–
CCOCCOCCOC(C)=O,-3.76% (inactive),–
Oc1c(I)cc(I)c2cccnc12,-5.58% [at 42.5 µM] (inactive),–
Oc1ccccc1C=NCc1ccccc1,-2.44% [at 42.5 µM] (inactive),–
CCOC(=O)Nc1ccc(NCc2ccc(F)cc2)nc1N,2.82% [at 42.5 µM] (inactive),–
Oc1ccc2c(c1)CCC2,-6.79% (inactive),–
CC(C)(O)c1ccccc1CC[C@@H](SCC1(CC(=O)O)CC1)c1cccc(/C=C/c2ccc3ccc(Cl)cc3n2)c1,5.79% [at 42.5 µM] (inactive),–
OCCN1C[C@H](O)[C@@H](O)[C@H](O)[C@H]1CO,10.4% [at 42.5 µM] (inactive),–
CCCCCCCCSCc1cc(C)c(O)c(CSCCCCCCCC)c1,0.0836% (inactive),–
O=C1CCCc2c(O)cccc21,7.79% [at 42.5 µM] (inactive),–
CCCCCCCC/C=C\CCCCCCCC(=O)OC,-1.23% (inactive),–
Cc1cc(C)c(NC(=O)CN(CC(=O)O)CC(=O)O)c(C)c1Br,1.33% [at 42.5 µM] (inactive),–
OCC(O)[C@@H](O)[C@H](O)[C@H](O)CO[C@H]1O[C@H](CO)[C@@H](O)[C@H](O)[C@H]1O (stereo not given in full),-4.38% (inactive),–
CC(C)(C)N(CCO)CCO,-3.18% (inactive),–
CN(C)C(=O)Nc1ccc(Oc2ccc(Cl)cc2)cc1,-7.71% (inactive),–
CN1CCN(C2=Nc3cc(F)ccc3Cc3ccccc32)CC1,–,29.8 µM (active)
C/C(=C\C(C)CC(C)CC(C)C)C1CC(=O)OC1=O (stereo not given),2.2% (inactive),–

SMILES,"activity change, negative = inhibition",Potency
C=CC(=O)OCCOC(=O)CCC(=O)O,-22.4% (inactive),–
FC(F)OC(Cl)C(F)(F)F (stereo not given),0.265% (inactive),–
CC(C)NCCCC1(C(N)=O)c2ccccc2-c2ccccc21,-1.41% [at 42.5 µM] (inactive),–
CN[C@@H]1[C@H](O)[C@H](NC)[C@H]2O[C@@]3(O)C(=O)C[C@@H](C)O[C@H]3O[C@@H]2[C@H]1O,6.41% [at 42.5 µM] (inactive),–
CC(=O)O[C@H]1CC[C@@]2(C)C(=CC[C@@H]3[C@@H]2CC[C@]2(C)C(C(C)=O)=CC[C@@H]32)C1,11% [at 42.5 µM] (inactive),–
CC(C)CCCCCCOC(=O)CCCCC(=O)OCCCCCCC(C)C,2.31% (inactive),–
Nc1nc(N)nc(-c2cc(Cl)ccc2Cl)n1,-19.3% [at 42.5 µM] (inactive),–
CC(C)(C)c1cc(CCC(=O)NN)cc(C(C)(C)C)c1O,3.08% (inactive),–
Cc1cnc(C)c(C)n1,-0.221% (inactive),–
Cc1[nH]cnc1CN1CCc2c(c3ccccc3n2C)C1=O,2.05% [at 42.5 µM] (inactive),–
COc1ccc(Nc2ccc(OC)cc2)cc1,2.89% (inactive),–
CC(CC1c2ccccc2CCc2ccccc21)CN(C)C (stereo not given),-25.8% [at 42.5 µM] (inactive),–
c1ccc(CN(CC2=NCCN2)c2ccccc2)cc1,-0.624% [at 42.5 µM] (inactive),–
CC(CN1CC(=O)NC(=O)C1)N1CC(=O)NC(=O)C1 (stereo not given),-23.3% (inactive),–
COC[C@H](c1ccc(C(F)(F)F)cc1)N1CCN(C2(C)CCN(C(=O)c3c(C)ncnc3C)CC2)C[C@H]1C,-19.1% [at 42.5 µM] (inactive),–
NS(=O)(=O)c1cc2c(cc1Cl)CN(C1CCCCC1)C2=O,-4.16% [at 42.5 µM] (inactive),–
COc1ccccc1N1CCN(CCCNc2cc(=O)n(C)c(=O)n2C)CC1,–,13.3 µM (active)
CN1C(=O)c2ccc([N+](=O)[O-])cc2C1=O,1.25% (inactive),–
CC(=O)Nc1ccc(C)cc1C,5.89% (inactive),–
CC(=O)Oc1cc(C(C)C)c(OCCN(C)C)cc1C,-0.56% [at 42.5 µM] (inactive),–
